Assay results taken from PubChem BioAssay AID485299 (Sanford-Burnham Center for Chemical Genomics, 2010).
The whole screen tested about 1,000 compounds, of which about 630 (63%) were called active.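 The calls were made as follows: active = reporter signal at least 30% of the positive control's activation in two or more of four replicate wells; inactive = the rest.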 The set was probably picked from earlier hits. A selection follows.

Test: IRE1-XBP1 UPR arm activators, confirmation, cell-based, CHO-XBP1 luciferase reporter, luminescence, single concentration (AID 485299);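 also: plate controls were DMSO negative control for no effect and tunicamycin 10 µg/mL positive control for full effect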
Conditions: at 20 µM, stronger effect = higher value

activation, active:
CCOc1ccc(S(=O)(=O)Nc2cccc(C(=O)NCC3(N4CCCCC4)CCCCC3)c2)cc1 92.9%, CN(C)C(=O)CCc1ccc2c3c([nH]c2c1)[C@]1(CCc2ccccc2)[C@@H](C(=O)N2CCCCC2)C[C@H](CC(=O)NCCC2=CCCCC2)C(=O)N1CC3 52.1%, OCCNc1nc(Nc2ccc(Cl)c(Cl)c2)nc2ccccc12 47.6%, O=C(COC(=O)/C=C/c1cn(-c2ccccc2)nc1-c1cccnc1)Nc1ccc(Cl)cc1Cl 74.4%, Cc1nc2cc(NC(=O)CSc3nc4c(C)cccc4cc3C#N)ccc2s1 42.3%, CC(=O)Nc1ccccc1Sc1ccc2c3c(cccc13)C(=O)N(c1ccc(C)cc1)C2=O 79%, Cc1ccc(-c2nnc(-c3ccc(NC(=O)c4cccs4)cc3)o2)cc1 213%, CCOC(=O)c1c(NC(=O)CNC2CCCc3ccccc32)sc(C(N)=O)c1C (stereo unspecified) 34.3%, Cc1cc(NC(=O)CSc2nc3cc(Cl)ccc3c(=O)n2Cc2ccco2)no1 55.5%, Cc1ccc(Cc2cnc(NC(=O)/C(C#N)=C/c3ccc(-c4cccc([N+](=O)[O-])c4)o3)s2)cc1 217%, O=C(Nc1ccc2nc3n(c(=O)c2c1)CCCCC3)c1ccccc1Cl 44.4%, CCc1nc(C)cn1S(=O)(=O)c1cc([N+](=O)[O-])ccc1Cl 55.6%, O=C(/C=C/c1ccccc1)c1ccccc1O 54.9%, CCCCCC(=O)Nc1ccc(C(=O)N/N=C/c2ccc([N+](=O)[O-])cc2)cc1 66.5%, O=C(C[C@H]1C/C=C\C[C@@H](NC(=O)OCC2c3ccccc3-c3ccccc32)C(=O)O[C@@H](c2ccccc2)CNC1=O)N[C@H](CO)Cc1ccccc1 69.3%, N#CCC(=O)N/N=C/c1cn(Cc2ccc3ccccc3c2)c2ccccc12 87.5%, CCc1nn(-c2cc(Oc3cccc4ccccc34)nc(-c3ccccc3)n2)c(N)c1C#N 138%, CCCc1nc2ccccc2c(=O)n1/N=C/c1ccc(O)c(O)c1 36.6%, COc1ccc(CNC(=O)/C(C#N)=C/c2cccc(OC)c2OC)cc1 40.4%, CC(C)=CCCC1(C)C=Cc2c(ccc3c2[nH]c2cc(O)c(C)cc23)O1 (stereo unspecified) 35.4%, CN1C(=O)/C(=C/c2ccc(C(=O)NC3CCCC3)cc2)Oc2ccccc21 32.3%, CN(C)CCCN(C(=O)c1ccc(S(=O)(=O)N2CCCCCC2)cc1)c1nc2ccc(Br)cc2s1 71.3%, COc1ccccc1N=Cc1c(O)c2ccccc2oc1=O 113%, Oc1ccc(Br)cc1/C=N/Nc1ccccn1 63.7%, C=CCN(CC=C)S(=O)(=O)c1ccc(C(=O)Nc2nc3c(s2)CCc2ccccc2-3)cc1 90.9%, CCCc1nc2c(c(=O)c3ccccc3n2C)c(=O)n1C1CCCCCC1 61.8%, COC(=O)Cc1csc(/N=C/c2c(O)n(-c3cccc(C(F)(F)F)c3)c(=O)c3ccccc23)n1 42.5%, OC(CNCC1CCCO1)Cn1c2ccc(Br)cc2c2cc(Br)ccc21 (stereo unspecified) 44%, CCCCCCCCCCOC(=O)Cn1c(COc2ccc(C)cc2)[n+](C)c2ccccc21 49.2%, COc1cc(NC(=O)c2cncc(-c3ccc(C#N)cc3)c2)cc(C(=O)Nc2cccc(C(F)(F)F)c2)c1 129%, Oc1cccc2ccc(/C=C/c3ccc(Br)s3)nc12 50.4%, Cc1cccc(Nc2nc3c(S(=O)(=O)c4ccccc4)nnn3c3ccccc23)c1C 120%, Cc1ccc(S(=O)(=O)N(CC(=O)N/N=C/c2ccc(F)cc2)c2cccc3cccnc23)cc1 55.3%, N#Cc1ccccc1NC(=O)COc1c(Br)cc(Br)c2cccnc12 88.3%

activation, inactive:
CCOC(=O)N1CCN(C(=O)c2nn(-c3ccc(C)cc3)c(=O)c3c2c2ccccc2n3C)CC1 7.78%, C=CC[C@@H](CC(=O)N[C@@H](CO)Cc1ccccc1)C(=O)N[C@H](COC(=O)[C@H](CC=C)CC(=O)OC(C)(C)C)Cc1ccccc1 4.58%, CCC1(CC)Cc2ccccc2-c2nc(CCl)[nH]c(=O)c21 14.5%, CCN1C(=O)N[C@@H](c2ccccc2)[C@H](C(C)=O)[C@H]1C -1.6%, O=C(CCCCCn1c(=S)[nH]c2cc3c(cc2c1=O)OCO3)N1CCN(c2ccc(F)cc2)CC1 10.3%, COc1ccc(Nc2cc(C)nc(-n3nc(C)cc3C)n2)cc1 28.5%, CCOC(=O)/C=c1\s/c(=C\c2ccc(C#N)cc2)c(=O)n1CC(=O)Nc1cccc(C)c1C 11.4%, C=CCNc1nc(N)c([N+](=O)[O-])c(NC2CCCCC2)n1 12.5%, CCCc1ccc(OCc2ccc(C(=O)N/N=C/c3cccc([N+](=O)[O-])c3)o2)c(OC)c1 2.93%, N#Cc1c(N)nc2c3c(sc(=N)c2c1N)NC(=O)CC3c1ccccc1Cl (stereo unspecified) 0.75%, CN(c1cccc(NC(=O)Nc2ccc(Cl)cc2)c1)S(C)(=O)=O 0.25%, N#CC(=C1SC=CS1)c1nc(-c2ccccc2)cs1 2.43%, CCOc1ccc2nc(Cl)c(C3CC(c4ccccc4)=NN3C(=O)c3cccs3)cc2c1 (stereo unspecified) 19.5%, Cc1ccc(S/C(=N\S(=O)(=O)c2ccc(Cl)cc2)c2ccccc2)cc1 9.43%, CCOC(=O)C1=C(O)/C(=C/c2ccc(OCC(=O)Nc3ccc(C)cc3)cc2)N=C1C -1.95%, Cc1ccc(SC(=O)COc2ccc(C)c(C)c2)cc1 19.5%, CSc1nc(-c2ccccc2)nc(C(Cl)Cl)n1 29.4%
